This passage reports PBM binding z-score results from the supplement of paper PMC6555819.

Common to all, as to assay: PBM binding z-score (relative to random genomic background probes); higher = stronger binding; sequences stand for … in GC…GCGATTGACAGCGTAGAATGAAGG
For test [1], the system named is FXR:RXRa (NR concentration 270 nM, RXRa partner concentration 90 nM). The gist of the method: (§1)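 Binding z-scores take random background probes as their reference. They come from custom Agilent 4×180K protein-binding microarrays incubated 1 h with ligand-free nuclear receptor dimers, with antibodies against each partner (one per run) detecting binding. Scanned fluorescence was regression-normalized.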

For test [2], the system named is LXRa:RXRa (NR concentration 270 nM, RXRa partner concentration 90 nM). In outline: as §1
Test [3] concerns LXRa homodimer (NR concentration 270 nM). The gist of the method:
as §1

Test [4] has as its system LXRb:RXRa (NR concentration 270 nM, RXRa partner concentration 90 nM). In outline:
as §1

Test [5] deals with LXRb homodimer (NR concentration 270 nM). The gist of the method: as §1
For test [6], the system named is PPARa:RXRa (NR concentration 270 nM, RXRa partner concentration 90 nM). The gist of the method:
as §1

Test [7] concerns PPARg:RXRa (NR concentration 180 nM, RXRa partner concentration 90 nM). In outline: as §1
For test [8], the system named is PPARg:RXRa 270nM:90nM, anti-RXR (NR concentration 270 nM, RXRa partner concentration 90 nM). In outline:
as §1

Test [9] deals with PPARg:RXRa 30nM:10nM, anti-RXR (NR concentration 30 nM, RXRa partner concentration 10 nM). In outline:
as §1

Test [10] concerns PPARg:RXRa 90nM:30nM, anti-RXR (NR concentration 90 nM, RXRa partner concentration 30 nM). The gist of the method: as §1
Test [11] relates to PPARg:RXRa DBDmut IVT, anti-RXR (DBD mutation: RXRa K156A/R161A, NR concentration 270 nM, RXRa partner concentration 90 nM). In outline:
as §1

In test [12] the test system is PPARg:RXRa IVT, anti-PPARg (NR concentration 270 nM, RXRa partner concentration 90 nM). The gist of the method:
as §1

Test [13] concerns PPARg DBDmut:RXRa IVT, anti-PPARg (DBD mutation: PPARg1 K132A/R137A, NR concentration 270 nM, RXRa partner concentration 90 nM). The gist of the method: as §1
Test [14] has as its system PPARg DBDmut IVT, anti-PPARg (DBD mutation: PPARg1 K132A/R137A, NR concentration 270 nM). The gist of the method: as §1
For test [15], the system named is PPARg homodimer (NR concentration 180 nM). The gist of the method:
as §1

For test [16], the system named is PXR:RXRa (NR concentration 270 nM, RXRa partner concentration 90 nM). The gist of the method: as §1
The test system of test [17] is PXR homodimer (NR concentration 270 nM). The gist of the method: as §1
The test system of test [18] is RARa:RXR (NR concentration 270 nM, RXRa partner concentration 90 nM). The gist of the method:
as §1

In test [19] the test system is RARa homodimer (NR concentration 270 nM). In outline: as §1
Test [20] has as its system RARb:RXRa (NR concentration 270 nM, RXRa partner concentration 90 nM). The gist of the method:
as §1

Turning to CCCTACGGGTCACTGACAGGTTATAGCATTTGGA, the PBM binding z-score is 5.12 in test [1]; 4.24 in [2]; 0.501 in [3]; 3.53 in [4]; -0.128 in test [5]; 5.1 in [6]. For the same sequence, the PBM binding z-score in test [7] was 3.55; in test [8] it was 3.77; in [9], 0.787; in [10] it was 2.43; in [11], 0.759; in [12], 2.29. The PBM binding z-score in test [13] was -0.15; in test [14], -0.444; in test [15] it was 2.79; in test [16] it was 3.54; in [17], 0.381; in test [18], 4.28. In addition, the values for the PBM binding z-score in [19] and in [20] were 1.02 and 4.02, respectively.
Turning to CGTCCAAGGTCAATGCTAGGACAGTGAAAGCATT, the PBM binding z-score in [1] worked out at 6.19; in test [2], 4.43; in [3], 0.325; in test [4], 3.53; in [5] it was 0.27; in test [6], 5.19. Moreover, the PBM binding z-score is 3.96 in [7]; 4.09 in test [8]; 1.22 in test [9]; 2.76 in test [10]; 3.02 in [11]; 3.24 in [12]. For the same sequence, the PBM binding z-score in test [13] is -0.452; in [14], -0.465; in [15] it was 1.7; in test [16], 3.22; in test [17], 0.241; in [18], 3.44. For the same sequence, the PBM binding z-score is -0.11 in test [19] and 4.96 in [20].
AGAACGAGGGCAAGCTGAGTTGATAGCAGAGTAG: the PBM binding z-score is 0.521 in test [1]; 0.295 in test [2]; -0.476 in test [3]; 0.14 in test [4]; -0.878 in test [5]; 1.4 in test [6]. Besides, the PBM binding z-score in test [7] came out at 1.32; in test [8], 1.19; in test [9] it was 0.0687; in test [10], 0.484; in test [11] it was 3.94; in [12], 2.42. For the same sequence, the PBM binding z-score was 0.0132 in test [13]; -0.565 in [14]; 0.238 in test [15]; 1.13 in test [16]; 0.458 in [17]; 0.426 in test [18]. Besides, the PBM binding z-score in test [19] was -0.421; in test [20], 2.46.
Regarding GCCTGTAGATCAAGGTTAAGAAAGACTAAGCTAA, the PBM binding z-score was 0.000969 in test [1]; 0.697 in test [2]; -0.269 in test [3]; 0.679 in test [4]; -0.964 in test [5]; 1.28 in test [6]. Moreover, the PBM binding z-score amounted to 0.434 in test [7]; 1.19 in test [8]; 0.0672 in test [9]; 0.861 in test [10]; 0.625 in [11]; 0.319 in test [12]. The PBM binding z-score in test [13] was -0.514; in test [14], -0.208; in test [15] it was -0.292; in [16], 0.333; in [17], -0.503; in test [18] it was 0.885. Further, the PBM binding z-score was -1.02 in test [19] and 0.799 in test [20].
Consider CCGACTGGGGGAAAGGTTACCATACTCAGTACGA, for which the PBM binding z-score in [1] worked out at 1.81; in [2], 2.38; in [3] it was 0.42; in test [4], 3.4; in test [5], 3.72; in test [6], 5.42. In addition, the PBM binding z-score was 9.9 in test [7]; 9.24 in [8]; 8.87 in test [9]; 9.88 in test [10]; 2.52 in test [11]; 5.31 in [12]. The PBM binding z-score in test [13] is 3.53; in test [14], 3.07; in test [15], 1.86; in test [16], 2.63; in [17] it was 0.241; in test [18], 3.24. For the same sequence, the PBM binding z-score in [19] was found to be 0.206; in test [20] it was 2.04.
In the case of CCTGCTAGGTCAATGTTCAGCTAAAGCAGCTCGC, the PBM binding z-score in test [1] is 3.04; in [2] it was 2.39; in test [3], -0.0143; in [4], 1.52; in test [5], 0.516; in [6] it was 3. Besides, the PBM binding z-score is 2.51 in [7]; 3.63 in test [8]; 0.934 in test [9]; 2.93 in [10]; 4.27 in test [11]; 3.55 in test [12]. The PBM binding z-score in test [13] was -0.21; in test [14] it was -0.461; in test [15] it was 1.39; in [16], 0.795; in [17], -0.474; in test [18], 1.54. The PBM binding z-score in test [19] was -0.305; in test [20] it was 3.8.
GCTATTAGTTGTAAGGGCAACCGAATGATTCTCG: the PBM binding z-score in test [1] was 0.301; in test [2] it was 0.305; in test [3] it was 0.235; in test [4], 0.38; in test [5] it was -0.00961; in [6], 0.472. For the same sequence, the PBM binding z-score in test [7] amounted to 0.397; in [8] it was 0.63; in [9] it was 0.129; in test [10], 0.634; in test [11], 0.378; in [12], 0.518. The PBM binding z-score was found to be 0.0721 in test [13]; 0.01 in [14]; 0.811 in test [15]; 0.273 in test [16]; 0.159 in test [17]; 0.496 in [18]. Moreover, the PBM binding z-score in test [19] is 0.359; in test [20] it was 1.41.
